PglD inh – blocks C. jejuni PglD acetyltransferase activity. purified PglD enzyme, DTNB colorimetric CoA detection. inhibition, % at 12.5 µM. hit rate 0.098% among 360,000. AID 602405; in the data active = inhibition above about 16%, passing the limit was not always enough
Casp6 inh – inhibitors of human caspase-6 | hit rate 0.53% among 350,000 | inhibition, % at 12.5 µM | purified caspase-6, Z-VEID-R110 cleavage fluorescence | P55212 | AID 686996;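 active = mean inhibition across replicates at least about 35%, with every replicate also reaching that limit, limit read from the data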;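 also: 0% = median of neutral control wells and 100% = no fluorescence left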
Target sequence (P55212 24-179 limits assumed): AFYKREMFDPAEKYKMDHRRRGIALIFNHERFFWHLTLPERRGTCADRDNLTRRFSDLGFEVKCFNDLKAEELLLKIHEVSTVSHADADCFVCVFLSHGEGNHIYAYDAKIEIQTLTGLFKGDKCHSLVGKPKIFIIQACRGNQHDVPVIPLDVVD
Target sequence (P55212 194-293 limits assumed): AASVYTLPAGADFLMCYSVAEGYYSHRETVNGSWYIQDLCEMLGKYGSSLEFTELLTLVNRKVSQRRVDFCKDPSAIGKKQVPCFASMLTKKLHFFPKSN
HIV Env fusion – HIV envelope-mediated fusion inhibition; hit rate 1.1% among 360,000; HeLa-JRFL Env/CEM21 cell fusion, luciferase; inhibition, % at 12.3 µM;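 active = mean replicate inhibition score of at least 50 and every replicate individually at or above 50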;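 also: 0% = plate neutral controls and 100% = maraviroc near 300 nM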
ALR H2O2 inh – human ALR oxidase inhibition via reduced H2O2; P55789; purified ALR, DTT oxidation, H2O2 HRP-luminol luminescence; inhibition, % (no concentration beside the values); hit rate 3.8% among 290,000;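 active = mean replicate inhibition above about 79%, with every replicate also reaching it, limit read from the data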
Target sequence (P55789 whole entry, looked up): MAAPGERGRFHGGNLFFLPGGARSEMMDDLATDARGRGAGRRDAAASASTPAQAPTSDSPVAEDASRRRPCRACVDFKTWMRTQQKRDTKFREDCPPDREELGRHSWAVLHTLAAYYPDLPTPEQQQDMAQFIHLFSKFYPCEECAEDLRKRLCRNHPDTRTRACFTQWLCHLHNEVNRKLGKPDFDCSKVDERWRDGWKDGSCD
NSD2 inh – NSD2 (human) methyltransferase inhibition. NSD2 peptide methylation, AlphaScreen, 120 min. inhibition, % at 12.5 µM. hit rate 0.54% among 310,000. AID 743445; in the data active = inhibition above about 50%
CFTR F508del cor – correctors of CFTR F508del function in bronchial epithelial cells; CFBE cells, YFP halide quenching; stimulated with forskolin plus potentiator P3; % fluorescence drop versus neutral controls; activity (quench increase), % at 7.58 µM; hit rate 0.36% among 350,000; AID 720511;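 active = mean added fluorescence quench of at least 8% versus neutral control, with both replicates also reaching 8%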;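 also: cells transiently co-express mutant CFTR-F508del with the halide-sensitive YFP; corrector assay measuring rescue of mutant channel to the surface after 24 h compound exposure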
The depositor's hits bear a star; . = no result given; [ ] = dose if it differs, or a comment. Only some compounds are listed: those with a hit (about 4.1% of all), similar ones and a draw of the others.

SMILES | PglD inh | Casp6 inh | HIV Env fusion | ALR H2O2 inh | NSD2 inh | CFTR F508del cor
Cc1cc(C)c2nc(Nc3nc(CSc4nc5ccccc5[nH]4)cc(=O)[nH]3)nc(C)c2c1 | . | 1 | 83* | . | 1 | -1
CN(C)c1ccc(C2C3C(=O)N(c4ccc(C(=O)O)cc4)C(=O)C3ON2c2ccccc2)cc1 (configuration not stated) | 4 | . | -5 | 76* | -1 | .
COc1ccc(N2CCN(C(c3cccs3)C(C)NC(=O)C(=O)N3CCCC3)CC2)cc1 (configuration not stated) | -5 | -1 | 4 | 98* | 6 | 0
Cc1noc(C)c1S(=O)(=O)Nc1ccc2c(c1)C(=O)N([C@H](C)CO)C[C@@H](C)[C@H](CN(C)C(=O)Nc1ccc(F)cc1)O2 | . | . | 10[16.7 µM] | . | . | -1
O=C(C1CCCCC1)N1CC(=O)N2[C@@H](CO)[C@@H](c3ccc(C#Cc4cccc(F)c4)cc3)[C@@H]2C1 | . | 0 | . | . | . | 1
N#CCC(=O)Nc1ccc(C(=O)OCC(=O)NCc2ccc3c(c2)OCO3)cc1 | . | -2 | . | 99* | 24 | 2
COc1ccc(C(C)=O)cc1CSc1ncccn1 | . | -2 | -10 | 44 | -2 | 1
C(=N\Nc1ccccc1)/c1ccc(N2CCOCC2)cc1 | -2 | . | . | -35 | . | .
COc1ccc(OCC(=O)Nc2ccc(C(=O)Nc3ccccc3C(=O)O)cc2)cc1 | 0 | 7 | -9 | 3 | -1 | 0
O=C(N[C@@H]1CC[C@H](CCNS(=O)(=O)c2ccccc2)O[C@@H]1CO)c1cccc(F)c1 | 4 | 2 | -10[16.7 µM] | . | . | 1
COc1ccc(C(=O)N/N=C(\C)c2ccccn2)cc1OC | 1 | 12 | 5 | 1 | 3 | 0
N#C/C(=N\Nc1ccccc1)C(N)=S | -10 | 0 | -11 | 92* | 2 | 2
O=C(C[C@H]1CC[C@@H]2NC[C@H](O)COC[C@H]2O1)Nc1nccs1 | -6 | . | -17[16.7 µM] | . | . | 1
N#Cc1c(-c2cccc(Cl)c2)[nH]c(=S)[nH]c1=O | . | 1 | 2 | 80* | 1 | 2
COc1ccccc1N1CCN(Cc2cc(=O)oc3cc(C)ccc23)CC1 | 1 | -5 | 12 | . | . | 2
Cc1oc(-c2cccs2)nc1CS(=O)CC(=O)NC1CCCCCC1 (configuration not stated) | 2 | 4 | 23 | 99* | . | 4
COC(=O)C[C@H]1C[C@H]2c3cc(NC(=O)Nc4ccccc4)ccc3O[C@H]2[C@H](CO)O1 | 1 | 0 | 0[16.7 µM] | . | . | 4
Cc1cc(N=Nc2ccccc2)c(NCC(O)C(O)C(O)CO)cc1C (configuration not stated) | . | 6 | -3 | 98* | 8 | 1
CNC(=O)C[C@@H]1CC[C@@H]2[C@@H](COc3ccc(NC(=O)Nc4ccccc4F)cc3C(=O)N2C)O1 | 3 | . | 11[16.7 µM] | . | . | -1
Cc1cc(C2=NNC(=NC3CC3)SC2)c(C)n1-c1ccccc1F | . | -1 | 56* | 26 | 4 | 1
O=C(NCC1CC1)[C@@H]1[C@@H](CO)[C@@H]2Cn3c(ccc(-c4cccnc4)c3=O)[C@H]1N2C(=O)C1CC1 | 39 | -2 | 13[16.7 µM] | . | . | .
Cc1ccccc1S(=O)(=O)NCC[C@H]1CC[C@@H](NC(=O)Nc2cccc(Cl)c2)[C@H](CO)O1 | 1 | 2 | 1[16.7 µM] | . | . | -1
O=S(=O)(NNc1ccc(F)cc1F)c1cccc(Cl)c1 | . | . | -7 | 98* | 1 | -1
CC(=O)c1cccc(Nc2nc(-c3cccc([N+](=O)[O-])c3)cs2)c1 | -5 | . | 72* | -4 | 1 | .
Cc1c(NC(=O)CN2CCN(c3ccc([N+](=O)[O-])cc3)CC2)c(=O)n(-c2ccccc2)n1C | . | 0 | 7 | 7 | 2 | 0
SMILES | PglD inh | Casp6 inh | HIV Env fusion | ALR H2O2 inh | NSD2 inh | CFTR F508del cor
C[C@H]1CCCCO[C@H](CN(C)C(=O)CCC(F)(F)F)[C@@H](C)CN([C@@H](C)CO)C(=O)c2cc(NC(=O)CCC(F)(F)F)ccc2O1 | 4 | -2 | 12[16.7 µM] | . | . | 0
CO[C@H]1CN(C)C(=O)c2ccc(NC(=O)C3CC3)cc2OC[C@H](C)N(CCC(F)(F)F)C[C@@H]1C | . | 6 | . | . | . | -1
COc1ccc(NC(=O)N(C)C[C@H]2OCc3cn(nn3)CCCC(=O)N([C@H](C)CO)C[C@H]2C)c(OC)c1 | . | . | . | . | . | 3
N#CC1=C(N)N2C(=C(C#N)C1c1ccccc1)Sc1ccccc12 (configuration not stated) | . | . | . | -3 | . | .
CCOC(=O)CSc1nc2ccccc2c(=O)n1CC1COc2ccccc2O1 (configuration not stated) | 2 | . | 65* | -19 | -1 | .
C/C=C/c1ccc2c(c1)O[C@@H](CN(C)Cc1ccncc1)[C@H](C)CN([C@H](C)CO)S2(=O)=O | 2 | 0 | 6[16.7 µM] | . | . | 0
Cc1ccc(Cn2nnnc2CN2CCC(c3nc4ccc(Cl)cc4[nH]3)CC2)cc1 | -3 | . | 75* | -28 | -5 | .
COc1ccc(S(=O)(=O)Nc2ccc3c(c2)CC(=O)N([C@H](C)CO)C[C@H](C)[C@@H](CN(C)Cc2ccc(C(=O)O)cc2)O3)cc1 | . | . | . | . | . | -2
Nc1nc(CN2CCN(C(=O)c3ccco3)CC2)nc(Nc2cccc(Cl)c2)n1 | . | 1 | 2 | 95* | 4 | 3
Cc1ccc(S(=O)(=O)OCC(=O)Nc2ccc(C(=O)O)c(O)c2)cc1 | . | 79* | -3 | . | . | -2
O=C(Nc1nc2cc3c(cc2s1)OCCO3)c1ccco1 | 7 | 0 | 58* | 5 | -1 | 0
CC(=O)Nc1ccc(SCC(=O)O)cc1 | 3 | -1 | 8 | 53 | 4 | -2
CC(C)CCN(C(=O)c1csnn1)C(C(=O)NC1CCCCC1)c1ccc(F)cc1 (configuration not stated) | 0 | 0 | 59* | -4 | 0 | 1
CO[C@@H]1CN(C)C(=O)c2cc(NC(=O)c3ccccc3F)ccc2OC[C@H](C)N(C(=O)c2ccccc2F)C[C@@H]1C | 0 | -1 | . | . | . | -1
COc1ccccc1N1CCN(C2CCCN(C(=O)CCc3cnccn3)C2)CC1 (configuration not stated) | -2 | 9 | 1 | 54 | 3 | -1
O=C(Nc1ccccc1SC(=O)c1ccccc1)c1ccccc1 | -5 | -2 | -47 | . | 1 | 1
C[C@@H]1CN([C@@H](C)CO)C(=O)c2cccc(NS(=O)(=O)c3ccc(F)cc3)c2O[C@@H]1CN(C)S(=O)(=O)c1ccccc1 | 1 | . | 35[16.7 µM] | . | . | 2
CCc1nn2c(=O)cc(CSCC(=O)Nc3ccccc3F)nc2s1 | 2 | . | . | 99* | -1 | .
Cc1ccc(S(=O)(=O)N(C)C[C@@H]2Oc3cc(Br)ccc3S(=O)(=O)N([C@H](C)CO)C[C@@H]2C)cc1 | 0 | 1 | 63*[16.7 µM] | . | . | 1
COc1cccc(C2c3[nH]c4ccccc4c3C[C@H]3C(=O)N(CCCOC(C)C)CC(=O)N23)c1 (some centres not stated) | -4 | -3 | -4 | -19 | -1 | -2
Cc1noc(C)c1S(=O)(=O)Nc1ccc2c(c1)C(=O)N([C@H](C)CO)C[C@@H](C)[C@@H](CN(C)S(=O)(=O)c1cn(C)cn1)O2 | -1 | -1 | -6[16.7 µM] | . | . | 1
O=C(CSCc1cccc(Br)c1)NC1CC1 | . | 2 | 2 | 98* | -2 | .

Screening data as filed in PubChem.
